About 2,700 (4%) of roughly 68,000 compounds showed an effect of 50% or more. The sample holds strong results, similar compounds and a random draw of the others, so the mix is not that of the screen.
The molecules below were run on Plasmodium berghei (assay: Screen against P. berghei liver stage (PbLuc), transformed with Luciferase, at 2uM). Conditions: tested at 2 uM.
Format: functional, HepG2

SMILES	INHIBITION [%]
O=C(CSc1ccccc1F)NS(=O)(=O)c1ccc2c(c1)OCCO2	12.81
COCCC1(CNC(=O)Nc2ccnc(C)c2)CCCC1	-37.69
CNC(=O)C1(C)CCCN1Cc1cnn(C)c1C (configuration not stated)	18.15
CCN1CC(COC(=O)c2ccc(N(C)C)cc2F)CC1=O (configuration not stated)	-3.43
Cc1cnc(C)c(N2C[C@H]3OC(=O)N(C4CCCC4)[C@H]3C2)n1	12.59
COc1cc2c(nn1)CCN(Cc1noc(CC(C)C)n1)C2	65.76
CCC(NC1Cc2ccccc2C1)c1ccc(S(C)(=O)=O)cc1 (configuration not stated)	10.02
CCCOC(C)C(=O)N1CCC(O)(c2ccc3nc(C)ccc3c2)CC1 (configuration not stated)	52.66
CN(C(=O)c1cc(F)ccc1F)[C@@H]1CC[C@@H](O)[C@@H]1O	41.21
CCc1nc(NC(=O)NCCc2cscn2)nn1C	1.88
CNc1cc(C)nc(N2Cc3cnn(Cc4ccc(F)cc4)c3C2)n1	52.03
Cc1nccn1-c1nccnc1C1CCN(Cc2ccc(F)cc2)CC1	-42.32
CN(C)C(=O)N1CCC2(CC1)CN(CC1CC1)CC21CCNC1=O (configuration not stated)	35.89
Cc1nnc2n1CCN(CCOc1cccc(C#N)c1)C2	33.82
CC1CCCCN1CCNC(=O)c1ccn(-c2cccc(F)c2)n1 (configuration not stated)	2.18
Cc1cccc(C(=O)NCc2ccnc(N(C)C)c2)n1	-11.1
Cc1cc2c(=O)n3c(nc2s1)CCN(C(=O)c1cnn(C)c1)CC3	-18.04
Cc1ccc(CN2CC[C@H](c3nc4cccc(C(N)=O)c4[nH]3)C2)cc1	23.26
CCOCCCNC(=O)c1nc2c(s1)CCCN2c1ccc(C)nn1	-14.63
CC(C)CN1CCOC[C@H](Oc2ccc(S(C)(=O)=O)cc2)C1	-36.65
CCOc1cc(F)ccc1NC(=O)NCC(c1cnn(C)c1)N(C)C (configuration not stated)	-24.88
c1ccc(CCN2CCOC(Cn3cccn3)C2)nc1 (configuration not stated)	23.71
Cc1noc(C(C)N2CCN(c3ncnc4sccc34)CC2)n1 (configuration not stated)	52.89
Cn1cc(C(=O)N2CCCC(C(=O)CCc3ccccc3)C2)cn1 (configuration not stated)	18.12
COCCN1CCCC1c1ccnc(-c2ccccc2)n1 (configuration not stated)	14.3
COCCN1CCN(C(=O)c2ccc(C)cc2F)[C@H]2CS(=O)(=O)C[C@H]21	32.26

SMILES	INHIBITION [%]
COc1ccc(CC(=O)N2CCCC(n3nc(C)cc3C)C2)cc1 (configuration not stated)	52.87
CC(Cn1ccnc1)NC(=O)NCc1cccnc1OC1CCCC1 (configuration not stated)	8.42
CC(C)Nc1ncnc2c1CCN(C(=O)[C@H]1CCCO1)CC2	35.89
CN(C)C(=O)C1OC2(CCN(C(=O)c3ccoc3)CC2)c2ccccc21 (configuration not stated)	25.43
Cc1csc(N2CCN(C(=O)c3c(C)oc(C)c3C)CC2)n1	58.52
CCCOc1ccccc1CN[C@@H]1CCC[C@H]1Cc1cc(C)no1	3.28
O=C(c1ccc(-n2cccn2)cc1Cl)N1CCCC(O)(CO)C1 (configuration not stated)	21.36
COc1cccc2cc(CNC(=O)N3CCC(N4CCCC4)C3)oc12 (configuration not stated)	25.35
CC(c1ccccn1)N(C)C(=O)NCCn1c(=O)oc2ccccc21 (configuration not stated)	40.4
CCN(CC)c1ncc(Cl)c(C(=O)NC2CC2)n1	26.8
CCCc1noc(CCC(=O)N2CCCC2c2ccncc2)n1 (configuration not stated)	-33.92
O=C(Cn1nc2c(cc1=O)CCCC2)NC(C(=O)O)c1ccccc1 (configuration not stated)	25.23
CSc1nccc(NCc2cc3n(n2)CCCN(C(=O)C2CCC2)C3)n1	-36.65
O=C(c1ccccn1)N1Cc2nccn2CC(COc2cccnc2)C1 (configuration not stated)	-28.34
CO[C@@H]1CCN(C(=O)c2ccsc2)[C@@H]2CN(CC3CC3)C[C@@H]21	54.01
O=C1N(CC2CC2)CCC12CCCN(c1ncc(F)cn1)C2 (configuration not stated)	-14.61
CCn1cnnc1CNC(=O)N(C)Cc1ccc2c(c1)OCCO2	-16.42
CC(=O)N1CCN(c2cc(CCNC(=O)C(C)C)nc(C3CC3)n2)CC1	27.39
CN1C(=O)CCC12CCC(NCc1ccsc1)CC2 (configuration not stated)	51.81
c1ncn(CC2CN(CCCOc3ccc4c(c3)OCO4)CCO2)n1 (configuration not stated)	53.98
CC(C)COCCC(=O)Nc1cccnc1-n1cncn1	22.88
CCn1cnnc1C1CCN(C(=O)c2ccc3ccccc3n2)CC1	-6.48
CC(C)CCc1nc(CN2CCOC(Cn3cncn3)C2)cs1 (configuration not stated)	7.13
COCCN1CCO[C@H]2CCN(C(=O)c3cccs3)CC[C@@H]21	34.19
Cn1ccnc1C(=O)N[C@@H]1CN(Cc2ccoc2)[C@@H]2CCCO[C@@H]21	26.76
Cc1ccc(CN2CCn3c(CNC(=O)c4cccn4C)cnc3C2)s1	-40.86

SMILES	INHIBITION [%]
CCN1CCC(CC(=O)NCC(O)c2ccc3ccccc3c2)CC1 (configuration not stated)	52.08
O=C(COC[C@@]12CCC[C@@H]1CN(C1CCC1)C2)N1CCCC1	51.27
COc1ccc(C2CCCN2C(=O)NCCn2ccnc2)cc1 (configuration not stated)	26.61
O=C(C(CNCc1cccnc1)c1ccccc1)N1CCOCC1 (configuration not stated)	17.33
O=C(c1ccc(F)c(Br)c1)N1CCCN2CCCC2C1 (configuration not stated)	-4.48
CNC(=O)C1CCN(Cc2nc(-c3ccc(SC)cc3)oc2C)C1 (configuration not stated)	13.94
Cn1c(=O)oc2cc(Nc3ncc(C#N)cc3Cl)ccc21	53.13
COc1cccc(CNC(=O)CCC2=Nc3ccccc3S(=O)(=O)N2)c1	-1.65
Cc1ccc(OCC(C)NS(C)(=O)=O)cc1C (configuration not stated)	52.85
Cc1cc(CN2CCC(CNC(=O)CN3CCCCCC3)C2)[nH]n1 (configuration not stated)	63.17
O=C(C1CC(c2ccccc2)=NO1)N1CCCCc2ccccc21 (configuration not stated)	24.84
CC(=O)c1cccc(NC(=O)Cn2nc(-c3cccs3)oc2=O)c1	51.94
Cc1ccc(-c2nnc(CN3CCOC(Cn4cccn4)C3)o2)cc1 (configuration not stated)	-47.05
COc1ccccc1CN1CC[C@H]2C[C@H](C(=O)N3CCCC3)O[C@H]2C1	15.89
O=C1NCCCCC1Sc1nnc(N2CCCC2)n1C1CC1 (configuration not stated)	-20.55
CC(C)[C@H](Nc1nc(C2CCCC2)nc2c1cnn2C)C(N)=O	23.16
COc1ccc(C)cc1CN1CCn2cccc2C1C (configuration not stated)	23.27
COc1ccc(C(=O)N2CC[C@@H]3[C@H](CC2)N(C)CCS3(=O)=O)cc1	-17.39
O=C1CN(c2ccc(CNC(=O)Nc3nccs3)cc2)CCN1	29.4
Cc1cnc(N2C(=O)CSC2c2ccc(N(C)C)cc2)s1 (configuration not stated)	-8.23
CCS(=O)(=O)N1C[C@@H]2CN(Cc3cccs3)CCO[C@@H]2C1	-20.67
CSCCC(=O)N1CCC(CCC(=O)NCC2CCCO2)CC1 (configuration not stated)	20.71
Cc1nc[nH]c1CN(Cc1ccccc1F)C1CC(C)(C)NC(C)(C)C1	39.26
CCSCc1ccnc(NC(=O)C2CCOC2)c1 (configuration not stated)	51.27
COc1ccccc1CN1C[C@@H](F)[C@@H](OCc2nc3ccccc3[nH]2)C1	-6.21
COCCS(=O)(=O)c1ncc(CN(C)C)n1Cc1ccccc1	29.41

SMILES	INHIBITION [%]
Cc1cc(C(=O)N2CC[C@@H]3CN(C)S(=O)(=O)[C@@H]3CC2)no1	-27.81
Cc1cnn(CC2CN(Cc3nc4ccccc4s3)CCO2)c1 (configuration not stated)	53.98
COc1c(CNCc2ccc(C(=O)N(C)C(C)C)cc2)c(C)nn1C	4.55
CN1CCCCC1c1ncc2c(n1)CCN(Cc1ccc(Cl)c(F)c1)C2 (configuration not stated)	56.99
Cc1cc(-n2nnc(C(=O)O)c2-c2ccncc2)ccc1F	-37.39
CCC(CC)NC(=O)c1ccc2c(c1)C(c1nc[nH]n1)CN2S(C)(=O)=O (configuration not stated)	36.34
COC(=O)CCC(=O)NC(C)Cc1ccccc1Br (configuration not stated)	2.7
Cn1cc(CN2CCOC[C@H]2c2nc(C(C)(C)C)co2)c2ccccc21	50.17
CC1CCN(c2nc3cn(Cc4cccc(F)c4)c(=O)c-3c[nH]2)CC1	12.59
COc1cccc2c1N(C(=O)c1ccc(C)nc1)CCC2	0.79
COc1ccc(C)cc1CN(CC(N)=O)C(C)C	11.51
Cc1ncc2c(n1)CN(CC(=O)Nc1cccnc1)CC2	51.94
CCOc1ccc(S(=O)(=O)NCCCc2ccc(N(C)C)cc2)cc1F	51.71
CC(C)c1nn(C)c(N(C)C)c1CNCc1ccnc(N(C)C)c1	1.36
CC(C)n1c(C2CCCN(Cc3ccnn3C)C2)nc2ccccc21 (configuration not stated)	16.87
Cc1cc(C)c2ncn(CCOCCO)c(=O)c2c1	24.55
Cn1cccc1CN1CCC2(CC1)CN(c1ncccn1)CCO2	-8.63
CC/C(C)=C/CCN1CCN(C)C2(CCNC(=O)CC2)C1 (configuration not stated)	20.2
COCC[C@]1(O)CCN(Cc2nc(C)c(C)s2)C[C@H]1C	11.48
CSCC(=O)N1CCCC1c1noc(C2CC2)n1 (configuration not stated)	27.44
CSCCc1n[nH]c2c1CN(S(=O)(=O)c1cn(C)c(C)n1)CC2	41.07
CCc1nc(C2CCCN(C(=O)C3=NN(CC)C(=O)CC3)C2)no1 (configuration not stated)	53.19
CCCS(=O)(=O)N1C[C@@H]2C[C@H](C(=O)N3CCOCC3)[C@H](C1)O2	32.59
O=C(NCc1ccccc1)NCC1CCN(Cc2ccsc2)CC1	51
